Activity calls are given as the source filed them. How the source made its calls: active means hit-call score of the fitted dose curve at least 0.9, where 1 is the maximum; inactive means score below 0.9.

Assay [1] is described as follows: APR_HepG2_CellLoss_72hr: Apredica 72-hour HepG2 Assay for Cell Loss (AID 2282915). The note with it: high-content imaging. In short, it runs like this: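 HepG2 cells exposed 72 h to compound at 0.39–200 uM (10 concentrations, duplicate) in 0.5% DMSO. Fixed with 3.7% formaldehyde and Hoechst 33342-stained. Imaged at 20x; nuclear count gives cell number, fitted bidirectionally versus DMSO.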

Assay [2] in a line: APR_HepG2_P-H2AX_72hr: Apredica 72-hour HepG2 Assay for H2AX Phosphorylation (AID 2282916).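 Further: phospho-histone H2A.x immunostain intensity per cell marking DNA damage.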 The settings on record: imaging, actives raise or lower the signal. In short, it runs like this:
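Phospho-histone H2A.x immunofluorescence, multiplexed with Hoechst and c-Jun, quantified by high-content imaging. Compounds applied to HepG2 for 72 h across ten concentrations (0.39–200 uM, 0.5% DMSO), in duplicate; DMSO baseline.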

The nature of assay [3]: APR_HepG2_MitoticArrest_72hr: Apredica 72-hour HepG2 Assay for Mitotic Arrest (AID 2282918). The settings on record: high-content imaging, actives raise or lower the signal. In short, it runs like this:
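HepG2, 72 hr exposure, 0.39–200 uM in duplicate, 0.5% v/v DMSO final. Formaldehyde-fixed, Triton-permeabilized, anti-phospho-histone H3/FITC plus Hoechst. ArrayScan imaging at 20x; curves fit bidirectionally against DMSO baseline.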

A short description of assay [4]: APR_HepG2_MicrotubuleCSK_72hr: Apredica 72-hour HepG2 Assay for Microtubule CSK Stabilty (AID 2282919). The settings on record: HepG2 microtubule cytoskeleton, high-content imaging, actives raise or lower the signal. In short, it runs like this:
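HepG2, 72 hr cmpd exposure, 0.39–200 uM (10 pts, duplicate), 0.5% DMSO. 3.7% formaldehyde fix, 0.5% Triton perm, anti-alpha-tubulin/Cy5 plus Hoechst. HCS fluorescence intensity; bidirectional fit vs DMSO baseline; taxol as positive control.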

Assay [5] in a line: APR_HepG2_P-H2AX_24hr: Apredica 24-hour HepG2 Assay for H2AX Phosphorylation (AID 2282920). The note with it: high-content imaging, actives raise or lower the signal. In short, it runs like this:
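HCS fluorescence imaging of phospho-H2A.x immunostain (with Hoechst 33342 nuclear counterstain) in HepG2 after 24 hr compound exposure; 10 concentrations, 0.39–200 uM, duplicate wells, 0.5% v/v DMSO. Gain or loss of signal fitted relative to DMSO baseline.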

Assay [6] is described as follows: APR_HepG2_StressKinase_72hr: Apredica 72-hour HepG2 Assay for Stress Kinase (AID 2282921). The settings on record: HepG2 stress kinase (phospho-c-Jun) imaging, actives raise or lower the signal. In short, it runs like this: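 Stress kinase signal is phospho-c-Jun immunofluorescence (1:500 primary, Cy3 secondary) in fixed, permeabilized human HepG2 cells imaged at 20x. Exposure lasted 72 hr over ten concentrations from 0.39 to 200 uM, 0.5% DMSO, in duplicate. Bidirectional fit versus DMSO.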

The nature of assay [7]: APR_HepG2_StressKinase_24hr: Apredica 24-hour HepG2 Assay for Stress Kinase (AID 2282922). The note with it: HepG2 stress kinase (phospho-c-Jun) imaging, actives raise or lower the signal. In short, it runs like this: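 Read-out: phospho-c-Jun immunofluorescence (Cy3 secondary) quantified by high-content imaging at 20x, nuclei defined by Hoechst 33342. Human HepG2 liver cells dosed 24 hr, 0.39–200 uM, DMSO 0.5% v/v; gain or loss of signal fitted relative to DMSO.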

A short description of assay [8]: APR_HepG2_MitoMass_72hr: Apredica 72-hour HepG2 Assay for Mitochondrial Mass (AID 2282924).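 Further: MitoTracker Red CMXRos stain intensity per cell imaged as mitochondrial mass.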 The settings on record: high-content imaging, actives raise or lower the signal. In short, it runs like this: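 Read-out: MitoTracker Red fluorescence intensity from automated imaging (20x, six fields per well) in human HepG2 liver cells. Dosing ran 72 hr, 0.39–200 uM, 0.5% DMSO; bidirectional curve fitting versus DMSO baseline.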

A short description of assay [9]: APR_HepG2_NuclearSize_72hr: Apredica 72-hour HepG2 Assay for Nuclear Size (AID 2282925). The settings on record: high-content imaging, actives raise or lower the signal. In short, it runs like this:
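Read-out: nuclear diameter from Hoechst 33342 images (ArrayScan, 20x, six fields/well), via cell-cycle image analysis. HepG2 were dosed 0.39–200 uM for 72 hr in 0.5% DMSO. Bidirectional fit relative to DMSO.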

A short description of assay [10]: ATG_CRE_CIS: Attagene CIS-FACTORIAL HepG2 Assay for human cAMP Responsive Element (CRE) binding protein 3 (AID 2282926). The settings on record: HepG2 CRE cis-reporter, Attagene multiplexed mRNA; actives raise or lower the signal. In short, it runs like this: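 Readout: fluorescently labelled reporter transcripts resolved by capillary electrophoresis after RT-PCR, taken 24 h post-dosing in transfected HepG2. Endogenous transcription factor activity drives each cis-element reporter; gain or loss of signal fitted relative to DMSO control.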

Assay [11] deals with CCAAT/enhancer-binding protein beta (Homo sapiens) (UniProt P17676). As to the kind of experiment: ATG_C_EBP_CIS: Attagene CIS-FACTORIAL HepG2 Assay for human CCAAT/Enhancer Binding Protein (C/EBP) beta (AID 2282927). The settings on record: HepG2 Attagene cis-factorial transcription factor reporter; actives raise or lower the signal. In short, it runs like this: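 HepG2, transient MRTU transfection, 24 h treatment. RT-PCR plus CE fluorescence; DMSO negative control, bidirectional fit.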

The nature of assay [12]: ATG_CMV_CIS: Attagene CIS-FACTORIAL HepG2 Assay for human CMV (Internal Marker) (AID 2282928).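 Further: endpoint acts as a background internal control marker rather than a target.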 The settings on record: HepG2 CMV promoter reporter, transcription factor profiling; actives raise or lower the signal. In short, it runs like this:
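Fluorescence intensity of RT-PCR-derived reporter fragments, resolved by capillary electrophoresis, gives the signal. HepG2 liver cells bearing transfected cis-element reporters were treated 24 h; activity in either direction was fit relative to DMSO-treated controls.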

A short description of assay [13]: ATG_DR4_LXR_CIS: Attagene CIS-FACTORIAL HepG2 Assay for human Liver X Receptor (LXR), DR4 submotif (AID 2282929). The settings on record: HepG2 Attagene DR4 cis-reporter, mRNA transcription; actives raise or lower the signal. In short, it runs like this: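 The endpoint is DR4-element-driven reporter transcripts after 24 h chemical exposure of transfected HepG2 cells. These were measured via RT-PCR and capillary electrophoresis, and gain or loss of signal was fitted relative to DMSO controls.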

Assay [14] addresses Aryl hydrocarbon receptor (Homo sapiens) (UniProt P35869). Briefly: ATG_Ahr_CIS: Attagene CIS-FACTORIAL HepG2 Assay for human Aryl Hydrocarbon Receptor (Ahr) (AID 2282930). The settings on record: HepG2 AhR cis-factorial reporter transcription; actives raise or lower the signal. In short, it runs like this: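 Endogenous factor activity is tracked through cis-promoter reporter units transfected into HepG2 cells. Transcript levels at 24 h are read by fluorescent RT-PCR and capillary electrophoresis, with activity in either direction scored relative to DMSO.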

Assay [15] is described as follows: ATG_AP_1_CIS: Attagene CIS-FACTORIAL HepG2 Assay for human Activator Protein 1 (AP-1) (AID 2282931). The note with it: HepG2 Attagene cis-factorial AP-1 reporter mRNA; actives raise or lower the signal. In short, it runs like this: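 Readout is reporter transcript level from endogenous transcription factor activity, quantified by RT-PCR with fluorescent primer extension and capillary electrophoresis. Transiently transfected HepG2 cells, 24 h exposure. Curves fitted both directions versus DMSO.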

A short description of assay [16]: ATG_AP_2_CIS: Attagene CIS-FACTORIAL HepG2 Assay for human Activator Protein 2 (AP-2) (AID 2282932). The note with it: HepG2 AP-2 cis-reporter, Attagene transcription factor profiling; actives raise or lower the signal. In short, it runs like this: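 Liver-derived HepG2 line, cis-reporter system measuring endogenous factors; 24 h dosing; reporter mRNA detected by fluorescent RT-PCR and capillary electrophoresis.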

Assay [17] is described as follows: ATG_BRE_CIS: Attagene CIS-FACTORIAL HepG2 Assay for human Bone Morphogenetic Protein (BMP) Response Element (BRE) (AID 2282933). The settings on record: HepG2 BMP response element reporter, Attagene transcription factor profiling; actives raise or lower the signal. In short, it runs like this:
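A HepG2 multiplex reporter system measured inducible reporter mRNA 24 h post-dosing. Detection: RT-PCR, 6-FAM primer extension, HpaI digestion, capillary electrophoresis. Activity fitted bidirectionally relative to DMSO.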

Assay [18] concerns the target Retinoic acid receptor alpha (Homo sapiens) (UniProt P10276). As to the kind of experiment: ATG_DR5_RAR_CIS: Attagene CIS-FACTORIAL HepG2 Assay for human Retinoic Acid Receptor Alpha (RARE), DR5 submotif (AID 2282934).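 On AC50: reporter responds to endogenous RAR alpha beta and gamma in HepG2 not RARA alone.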 The note with it: HepG2 Attagene cis-factorial RARE DR5 reporter, mRNA; actives raise or lower the signal. In short, it runs like this:
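After 24 h of chemical exposure, transiently transfected HepG2 cells were lysed for total RNA; the DR5-regulated reporter transcript was quantified via RT-PCR and capillary electrophoresis, with activity fitted bidirectionally against DMSO.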

Assay [19] is described as follows: APR_HepG2_MitoMembPot_72hr: Apredica 72-hour HepG2 Assay for Mitochondrial Membrane Potential (AID 2282917). The note with it: imaging, actives raise or lower the signal. In short, it runs like this: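 HepG2 cells dosed 72 hr with compound at 0.39–200 uM in duplicate, 0.5% v/v DMSO final. Mitochondria stained with 250 nM MitoTracker Red CMXRos for 30 min before formaldehyde fixation, imaged by high-content fluorescence; bidirectional fit versus DMSO.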

The nature of assay [20]: APR_HepG2_p53Act_72hr: Apredica 72-hour HepG2 Assay for p53 Activation (AID 2282923).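 Further: average cellular p53 protein immunofluorescence intensity in HepG2 cells.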 The settings on record: high-content imaging, actives raise or lower the signal. In short, it runs like this:
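After 72 h with compound (ten points, 0.39 to 200 uM, final DMSO 0.5% v/v), fixed HepG2 cells were labelled with sheep anti-p53 and Hoechst 33342 and imaged; gain or loss versus DMSO scored.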

Sequence of Retinoic acid receptor alpha (Homo sapiens) (P10276 whole entry, looked up): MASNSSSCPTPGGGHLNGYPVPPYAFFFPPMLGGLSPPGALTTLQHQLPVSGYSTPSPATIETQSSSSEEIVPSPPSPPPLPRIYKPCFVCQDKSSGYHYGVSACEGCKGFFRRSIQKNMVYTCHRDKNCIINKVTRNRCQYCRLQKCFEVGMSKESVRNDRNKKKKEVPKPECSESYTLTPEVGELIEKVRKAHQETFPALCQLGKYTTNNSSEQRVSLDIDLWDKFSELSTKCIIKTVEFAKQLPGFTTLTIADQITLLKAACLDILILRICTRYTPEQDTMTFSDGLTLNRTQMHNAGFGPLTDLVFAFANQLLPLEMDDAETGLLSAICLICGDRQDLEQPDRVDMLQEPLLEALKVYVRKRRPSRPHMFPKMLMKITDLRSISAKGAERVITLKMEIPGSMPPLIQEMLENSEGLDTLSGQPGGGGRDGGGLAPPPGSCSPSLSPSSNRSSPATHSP
Sequence of CCAAT/enhancer-binding protein beta (Homo sapiens) (P17676 whole entry, looked up): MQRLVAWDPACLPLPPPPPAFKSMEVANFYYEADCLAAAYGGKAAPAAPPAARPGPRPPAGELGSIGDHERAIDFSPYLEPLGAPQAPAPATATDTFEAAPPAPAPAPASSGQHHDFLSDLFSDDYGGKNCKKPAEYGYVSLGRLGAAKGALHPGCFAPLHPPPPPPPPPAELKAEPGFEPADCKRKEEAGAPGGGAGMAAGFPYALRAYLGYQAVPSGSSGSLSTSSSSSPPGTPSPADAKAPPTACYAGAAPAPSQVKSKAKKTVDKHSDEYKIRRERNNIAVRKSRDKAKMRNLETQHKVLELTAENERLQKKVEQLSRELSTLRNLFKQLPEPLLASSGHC
Sequence of Aryl hydrocarbon receptor (Homo sapiens) (P35869 whole entry, looked up): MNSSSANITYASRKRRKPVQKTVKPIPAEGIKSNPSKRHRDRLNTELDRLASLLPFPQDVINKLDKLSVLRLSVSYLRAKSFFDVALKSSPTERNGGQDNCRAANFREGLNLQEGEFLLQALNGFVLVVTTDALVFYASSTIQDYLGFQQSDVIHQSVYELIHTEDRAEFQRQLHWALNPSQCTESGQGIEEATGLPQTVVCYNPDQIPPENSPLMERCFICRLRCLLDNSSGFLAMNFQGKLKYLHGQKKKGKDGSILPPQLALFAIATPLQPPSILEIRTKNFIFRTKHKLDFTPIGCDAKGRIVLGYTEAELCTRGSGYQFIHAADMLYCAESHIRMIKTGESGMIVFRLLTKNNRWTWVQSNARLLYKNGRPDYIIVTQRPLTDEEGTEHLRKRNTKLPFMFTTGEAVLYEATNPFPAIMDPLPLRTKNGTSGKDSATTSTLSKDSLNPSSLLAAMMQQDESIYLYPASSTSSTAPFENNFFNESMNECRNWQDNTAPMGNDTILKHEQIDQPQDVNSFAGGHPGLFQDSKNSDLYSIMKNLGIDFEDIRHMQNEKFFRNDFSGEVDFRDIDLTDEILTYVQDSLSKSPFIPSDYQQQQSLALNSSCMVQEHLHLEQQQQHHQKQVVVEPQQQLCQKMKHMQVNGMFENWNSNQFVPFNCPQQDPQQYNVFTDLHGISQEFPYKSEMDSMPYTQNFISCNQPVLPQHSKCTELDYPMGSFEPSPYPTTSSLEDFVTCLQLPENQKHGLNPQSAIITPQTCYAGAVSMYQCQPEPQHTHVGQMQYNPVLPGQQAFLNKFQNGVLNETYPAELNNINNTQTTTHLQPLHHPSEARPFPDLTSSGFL

By AC50 is commonly meant the midpoint of the concentration-response curve, whichever way the signal moves. For `CCOc1cc(C(C)(C)C)ccc1C1COC(c2c(F)cccc2F)=N1` (stereo not drawn), the AC50 in assay [1] is 103 µM (active); in [4] it was 47.2 µM (active); in [10], 4.09 µM (active); in assay [13], 13.2 µM (active); in assay [18] it was 4.26 µM (active). The call in [2], in [3], in assay [5], in assay [6], in [7] and in [8] was inactive. Further, the call in assay [9], in [11], in [12], in assay [14], in assay [15] and in assay [16] was inactive. Also, the compound was called inactive in assay [17].

Take `CS(=O)(=O)c1ccc(C(=O)C2C(=O)CCCC2=O)c([N+](=O)[O-])c1`: the compound was called inactive in [1], in assay [2], in assay [19], in assay [3], in assay [4] and in [5]. The call in assay [6], in assay [20], in assay [8], in [10], in [11] and in assay [12] was inactive. In addition, the outcome in assay [13], in assay [14], in assay [15] and in [17] was inactive.

On to `COc1ccc(-c2ccccc2)cc1NNC(=O)OC(C)C`, for which the call in assay [1], in assay [2], in [19], in assay [3], in [5] and in [6] was inactive. For the same compound, the outcome in assay [7], in assay [20], in assay [8], in assay [9], in [10] and in assay [13] was inactive. In addition, the result in assay [18] was inactive. Besides, the AC50 in [12] was 13.5 µM (active); in [15], 14.7 µM (active); in assay [17] it was 2.32 µM (active).

In the case of `C=C(C)CN(CC)c1c([N+](=O)[O-])cc(C(F)(F)F)cc1[N+](=O)[O-]`, the AC50 in [1] is 105 µM (active); in [4], 135 µM (active); in assay [13], 50 µM (active); in assay [18] it was 18.4 µM (active). For the same compound, the call in assay [2], in assay [19], in assay [3], in assay [5], in assay [6] and in [8] was inactive. Also, the outcome in assay [10], in assay [11], in assay [12], in assay [14], in [15] and in assay [16] was inactive. Further, in assay [17], the compound was classed as inactive.

`CCNC(=O)NC(=O)C(C#N)=NOC`: the outcome in [1], in [2], in assay [19], in [3], in assay [5] and in assay [6] was inactive. The call in [8], in assay [9], in assay [10], in assay [12], in assay [13] and in assay [14] was inactive. Besides, the outcome in [15], in assay [16], in assay [17] and in assay [18] was inactive.

As for `CCN(CC)C(=O)C(C)Oc1cccc2ccccc12` (stereo not drawn), the AC50 was 77.6 µM (active) in assay [1], 2.24 µM (active) in assay [10], 14.9 µM (active) in assay [14] and 14.4 µM (active) in [17]. The result in assay [2], in assay [19], in [3], in [5], in assay [6] and in assay [20] was inactive. Further, the outcome in assay [8], in assay [9], in assay [12], in assay [13] and in [15] was inactive.

Take `COP(=O)(OC)O/C(C)=C/C(=O)N(C)C`: the compound was classed as inactive in assay [1], in assay [2], in assay [19], in assay [3], in assay [5] and in assay [6]. In addition, the call in assay [8], in assay [9], in [10], in [12], in assay [13] and in [14] was inactive. The compound was called inactive in assay [15], in assay [17] and in assay [18].

Source of the values: PubChem BioAssay (EPA / NIEHS).
